Reference: the supplement of paper PMC8728848
This excerpt belongs to a sample that is enriched for the strongest signals.

Tested on: Gal6S(b1-4)GlcNAc6S
Test: glycan array binding signal (z-score within array); higher = stronger binding
Details: glycan notation: IUPAC condensed, linker removed
In short: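 The binding signal is a Z-score computed within each array and averaged over linkers. Arrays of the same protein sequence at different concentrations or buffers were also averaged together. Data originate from 3228 arrays in the Consortium for Functional Glycomics database, kept only where the protein sequence was available.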

Q: Epa22 was tested. Which “glycan array binding signal (z-score)” value did it give?
A: Its value is 12.6.

Q: How did the “glycan array binding signal (z-score)” value turn out when “AgI/II Vhelical-GFP (Streptococcus mutans)” was run?
A: The value was 2.17.

Q: Wza (Escherichia coli), P0A930 was tested. Which “glycan array binding signal (z-score)” value did it give?
A: The value was 0.571.
